Compound activity as filed in PubChem.
BAZ2B block: blocks human BAZ2B | 360,000 tested, 4.4% active | AlphaScreen BAZ2B-H3K14Ac peptide displacement | Potency, µM (top dose mostly 114 µM), without a hit: top-dose activity change, negative = inhibition, most hits filed as inhibitors | Q9UIF8; further: potency means the concentration at half of the fitted maximal effect; on the % scale 0 is the no-effect control and ±100 the full control effect; nearly all actives have a fitted effect of over 60% in size
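Multi-concentration screen (max 110 uM) measuring displacement of acetylated histone H3 peptide from BAZ2B by AlphaScreen, using 50 nM protein, 50 nM peptide and 10 ug/mL streptavidin donor plus Ni-chelate acceptor beads.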
PI5P4K alpha inh: blocks human PI5P4K alpha kinase activity. AID 652105. PI5P4Kalpha enzyme, ADP-Glo luminescence, 60 min; active compounds read low. 330,000 tested, 1.2% active. max response, %. P48426; active means max response of -50% or lower; inconclusive means between -30% and -50%; inactive means -30% or higher; further: value at the top dose of about 77 µM; on the % scale 0 is the no-effect control and ±100 the full control effect
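PI5P4Kalpha ADP-Glo assay; 5 microM ATP final; 60 min RT reaction; HEPES pH 7.4/EGTA/CHAPS, 5% DMSO; controls lacking substrate or enzyme; luminescent end-point.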
HP1b chromo inh: HP1-beta chromodomain-methylated histone interaction inhibition; AlphaScreen HP1-beta / biotin-H3K9me3 peptide binding; 390,000 tested, 0.56% active; P83916; Potency, µM (series often up to 114 µM), inactives show at the highest dose activity change, negative = inhibition, usual class: inhibitors; further: potency means the concentration at half of the fitted maximal effect; nearly all actives have a fitted effect of over 70% in size
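AlphaScreen: HP1-beta (50 nM) preformed 30 min with biotin-H3(1-18)K9me3 peptide (50 nM) in PBS pH 7.4, 0.01% Tween-20. Compound added for 30 min at RT, then streptavidin donor/nickel chelate acceptor beads (10 ug/mL) for 30 min.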
KAT2A inh: inhibitors of human GCN5L2 histone acetyltransferase; Q92830; GCN5L2 HAT assay, ThioGlo1 CoA-SH fluorescence; Potency, µM (top dose mostly 58.9 µM), for inactives: top-dose activity change, negative = inhibition, usual class: inhibitors; 390,000 tested, 0.21% active; AID 504327; further: potency means the concentration at half of the fitted maximal effect; on the % scale 0 is the no-effect control and ±100 the full control effect
Target sequence (Q92830 whole entry, looked up): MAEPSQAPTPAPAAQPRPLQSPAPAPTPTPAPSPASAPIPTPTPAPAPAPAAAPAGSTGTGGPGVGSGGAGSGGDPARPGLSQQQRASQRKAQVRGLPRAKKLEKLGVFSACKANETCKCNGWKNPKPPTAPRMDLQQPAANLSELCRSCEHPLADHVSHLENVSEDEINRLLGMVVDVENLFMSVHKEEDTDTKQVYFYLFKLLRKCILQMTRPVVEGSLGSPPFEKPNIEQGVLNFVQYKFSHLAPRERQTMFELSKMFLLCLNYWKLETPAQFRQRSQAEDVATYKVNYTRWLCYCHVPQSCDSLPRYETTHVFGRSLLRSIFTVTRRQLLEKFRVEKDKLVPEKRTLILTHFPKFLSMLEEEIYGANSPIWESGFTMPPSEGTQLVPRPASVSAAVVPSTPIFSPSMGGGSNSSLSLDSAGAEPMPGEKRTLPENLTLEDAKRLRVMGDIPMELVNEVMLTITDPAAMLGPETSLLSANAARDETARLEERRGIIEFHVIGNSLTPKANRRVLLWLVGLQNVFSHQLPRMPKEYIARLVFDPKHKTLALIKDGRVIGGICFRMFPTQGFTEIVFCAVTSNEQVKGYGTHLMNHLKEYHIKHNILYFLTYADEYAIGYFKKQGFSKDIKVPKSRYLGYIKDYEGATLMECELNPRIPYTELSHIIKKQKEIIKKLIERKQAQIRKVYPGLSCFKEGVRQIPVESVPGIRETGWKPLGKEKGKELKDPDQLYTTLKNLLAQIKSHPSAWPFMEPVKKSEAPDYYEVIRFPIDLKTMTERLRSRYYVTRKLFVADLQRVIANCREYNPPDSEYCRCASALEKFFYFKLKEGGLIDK
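GCN5L2 (20nM final) in 50mM HEPES, 0.1mM EDTA pH 7.5, 0.01% Tween-20 was preincubated 15 min at room temperature with compound, then given ThioGlo1 (50uM), H3(1-25) peptide (75uM) and acetyl-CoA (70uM); CoA-thiol fluorescence (Ex340/Em540) was read at 0 and 20 min.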
PLK1 PBD inh: PLK1 (human) polo-box domain binding inhibition | P53350 | Plk1 PBD binding of FITC phosphopeptide, fluorescence polarization | Potency, µM, without a hit: max response, negative = inhibition, most hits filed as inhibitors | 360,000 tested, 2.8% active | AID 720504; further: potency means the concentration at half of the fitted maximal effect; series mostly up to about 57 µM; on the % scale 0 is the no-effect control and ±100 the full control effect; nearly all actives have a fitted effect of over 65% in size
JMJD2A Tudor: inhibitors of human JMJD2A Tudor domain. O75164. AlphaScreen JMJD2A-Tudor / H3K4me3 peptide binding. Potency, µM (series often up to 114 µM), for inactives: at the highest dose activity change, negative = inhibition, usual class: inhibitors. 390,000 tested, 4.4% active. AID 504339; further: potency means the concentration at half of the fitted maximal effect; on the % scale 0 is the no-effect control and ±100 the full control effect; nearly all actives have a fitted effect of over 50% in size
* hit, by the source's call; ? = inconclusive; · = no result shown; [ ] = remark or other dose. Compounds with a hit are over-represented: about 7% of the library has one in this group of screens. Unless noted, the call rests on the fitted dose curve; in most records, active means well fitted curve in the direction sought with a large enough effect; inconclusive means small, poorly fitted or top-dose-only effect, or another doubt; inactive means no such curve, though single readings can be large; an effect the other way counts as inactive or inconclusive.

SMILES | BAZ2B block | PI5P4K alpha inh | HP1b chromo inh | KAT2A inh | PLK1 PBD inh | JMJD2A Tudor
CC1=NN(c2ccccc2)C(=O)/C1=C\c1ccc(Oc2ccc([N+](=O)[O-])cc2[N+](=O)[O-])cc1 | 39.8µM* | -29.1 | ? | 0.1% | 1.89µM* | 39.8µM*
O=C(NCC(c1ccco1)N1CCc2ccccc21)c1ccc([N+](=O)[O-])cc1 (stereo not drawn) | -6.7% | 4.5 | -1.8% | -4.7% | -3.6% | -21.9%
COc1ccc(CNC(=O)COc2cc(O)c3c(c2)OC(C)(C)CC3=O)c(OC)c1 | 9.2%[57.1 µM] | 0.2 | 1.7% | -5.0% | -6.2% | 89.1µM*
CCOC(=O)c1sc(N)c(C(N)=O)c1C | · | 1.6 | -13.1% | -5.4% | 23.8µM* | -20.3%
CCC(CC)c1nnc(NC(=O)COc2ccc3c(c2)OCO3)s1 | ? | -27.0 | ? | -14.2% | 13.4µM* | ?
O=C1OCCN1N1CCOC1=O | · | 3.3 | -4.4% | · | 7.0% | -7.6%
CCc1cccc(C)c1NC(=O)C1CCCN1C(=O)NCc1ccccc1 (stereo not drawn) | 5.6% | -7.5 | 25.7% | -18.9% | -17.0% | -9.5%
CN1C(=O)[C@H]2[C@@H](/C=C/c3ccccc3)N3C(=O)CN(CCO)C(=O)[C@@]3(C)[C@H]2C1=O | 8.5% | 11.2 | 53.6% | -0.3% | -13.5% | -7.9%
CCNc1nc(NCC)n2c(SCC(=O)Nc3ccc(F)cc3)nnc2n1 | ? | -10.9 | 9.9% | -4.5% | -13.2% | -17.8%
Cc1ccccc1/C=N/n1c(COc2ccccc2)n[nH]c1=S | -1.3% | 1.4 | -2.2% | -0.8% | ? | -7.0%
CN1CCN(Cc2nc3c([nH]2)c(=O)[nH]c(=O)n3C)CC1 | -3.7% | 6.3 | -2.3% | -4.2% | -8.4% | 10µM*
O=C(O)CSc1nc2ccccc2c(=O)[nH]1 | -11.6% | · | 15.2% | -5.7% | -3.5% | -16.8%
CC#CCN1C(=O)N[C@@H](c2ccccc2)C(C(=O)OC)=C1C | · | -4.7 | 13.2% | · | 21.2µM* | ?
CCOC(=O)c1c(C)[nH]c(C)c1S(=O)(=O)N1CCCC(C(=O)N2CCN(c3ccc(Cl)cc3)CC2)C1 (stereo not drawn) | ? | · | -3.5% | -7.4% | · | ?
Cc1ccc2c(C)c(C(=O)N(Cc3ccc(N(C)C)cc3)C3CCS(=O)(=O)C3)oc2c1 (stereo not drawn) | 12.6µM* | 8.6 | ? | ? | -4.9% | 25.1µM*
O=C(CCc1ccc(O)c(O)c1)N/N=C/c1cc2c(cc1[N+](=O)[O-])OCO2 | 44.7µM* | ? | ? | -15.1% | ? | 39.8µM*
COCc1[nH]nc2c1C(c1ccsc1)C(C#N)=C(N)O2 (stereo not drawn) | 11.9% | ? | 1.2% | -3.3% | 26.7µM* | -16.0%[57.1 µM]
CCOC(=O)c1sc2nc(C)nc(SCC(=O)N(CC)C3CCS(=O)(=O)C3)c2c1C (stereo not drawn) | -11.4% | -1.2 | 32.0% | 2.9% | 5.0% | -13.4%
COc1ccc(N2CCN(C(=O)c3ccc4c(c3)CC(c3ccccc3)OC4=O)CC2)cc1 (stereo not drawn) | 39.8µM* | -1.0 | -13.2% | 0.8% | -2.3% | ?
COc1ccc(C(O)c2ncc(-c3ccccc3Cl)[nH]2)cc1 (stereo not drawn) | · | 0.1 | · | · | 0.6% | ·
Cc1cccc(N2CCN(C(=O)CS(=O)(=O)c3cccc4nsnc34)CC2C)c1 (stereo not drawn) | -16.5% | · | 4.8%[57 µM] | 13.9% | · | -25.8%
CCOC(=O)CCc1c(C)c2ccc3c(c2oc1=O)CN(CCCO)CO3 | 33.7% | 0.0 | 17.1% | ? | -13.2% | -3.0%
O=C(CSc1nnc(CNc2ccc(F)cc2)n1Cc1ccco1)NC1CC1 | -23.4% | -3.7 | 43.0% | -1.9% | -22.2% | -7.5%
CC(=O)Nc1ccc(SC[C@H](CC(C)C)N2CCN(CCc3ccccc3)CCC2=O)cc1 | -11.6% | -0.2 | 25.7% | 0.6% | 18.9µM* | -33.1%
CC(=O)N1CCN(C(=S)c2cccc([N+](=O)[O-])c2)CC1 | 0.5% | -8.1 | -3.1% | -3.0% | -25.6% | -4.2%
SMILES | BAZ2B block | PI5P4K alpha inh | HP1b chromo inh | KAT2A inh | PLK1 PBD inh | JMJD2A Tudor
CCCNC(=O)CN1C(=O)NC(Cc2c[nH]c3ccccc23)C1=O (stereo not drawn) | 13.6% | -8.3 | 2.9% | 1.4% | 26.7µM* | 50.1µM*
CC(=O)c1c(C)[nH]c(-c2ccccc2)c1C | 50.1µM* | 1.5 | -25.6% | -2.1% | -7.7% | ?
Nc1cccc(-c2cn3cccnc3n2)c1 | -4.5% | 1.6 | -17.8% | -4.1% | 29.9µM* | -32.9%
O=C(CNS(=O)(=O)c1ccccc1)NCC(=O)OCc1ccc(Br)cc1 | 3.7% | -29.3 | -3.4% | -0.6% | 11.9µM* | ?
CCC(=O)Nc1ccc(C2=Nn3c(nnc3C(C)C)SC2)cc1 | 2.3% | -17.1 | -12.4% | -23.1% | 23.8µM* | -1.3%
CCc1ccc2occ(CC(=O)N(Cc3ccc(N(C)C)cc3)C3CCS(=O)(=O)C3)c2c1 (stereo not drawn) | 20µM* | · | ? | -1.7% | · | 39.8µM*
CCOC(=O)CC(NS(=O)(=O)c1ccc(OC)c(OC)c1)c1cccc([N+](=O)[O-])c1 (stereo not drawn) | -6.9% | -7.4 | 9.5% | 1.1% | -3.2% | -6.5%
CC(C)(C)c1ccc(C(=O)N2CCC2(C)C(=O)Nc2cccc3ncccc23)cc1 (stereo not drawn) | · | 0.7 | · | · | -11.9% | ·
O=C(CNC(=O)c1cccc(F)c1)N/N=C/c1ccc(O)c([N+](=O)[O-])c1 | -2.3% | -72.1* | 12.0% | -7.9% | 2.4% | -9.7%
O=C(C[C@@H]1C[C@H]2c3cc(NC(=O)NC4CCCCC4)ccc3O[C@H]2[C@H](CO)O1)NC1CCCCC1 | · | 8.7 | · | · | -13.7% | ·
CC(=O)Nc1cccc(S(=O)(=O)N2CCN(S(=O)(=O)c3c(F)cccc3F)CC2)c1 | · | · | · | · | · | -21.1%
COc1ccc(N2CCN(C(=O)c3ccc(N(C)S(=O)(=O)c4ccc(C)cc4)cc3)CC2)cc1 | ? | -6.5 | ? | -10.4% | -9.4% | ?
O=C(Nc1ccc2ccccc2c1)c1cn(-c2ccccc2)nc1-c1cccs1 | 2.5% | · | 9.2% | -6.3% | -5.9% | -14.9%
Cc1cccc(NC(=O)C2CC(=O)N(Cc3ccccc3)C2)n1 (stereo not drawn) | -0.2% | -6.7 | 12.4% | -1.6% | 0.6% | -9.7%
O=C(CSc1ncnc2ccccc12)Nc1ccc2c(c1)OCCO2 | -9.2% | -14.2 | 7.6% | 2.2% | -12.9% | -15.5%
N#CC1=C(N)Oc2n[nH]c(-c3cccs3)c2C1c1ccccc1C(=O)O (stereo not drawn) | -26.8% | -5.7 | 32.1% | -6.2% | -11.5% | -2.3%
O=C1CN(S(=O)(=O)c2ccccc2Cl)CCN1 | 5.1% | 3.1 | 33.4% | -3.4% | 15µM* | -7.6%
CCCn1c(C(C)Nc2nc(-c3cc(Cl)c(N)c(Cl)c3)cs2)nc2cc(Cl)c(N3CCCCC3)cc21 (stereo not drawn) | ? | -2.5 | 8.5% | 0.0% | 3.9% | ?
COc1cc2c(cc1OC)C(c1cc(OC)c(OC)c(OC)c1)C1(O)C(=O)OCC1(O)C2 (stereo not drawn) | · | -1.7 | 19.0%[57 µM] | · | 2.9% | 5.5%
Cc1c(C(=O)N(Cc2ccc(Cl)cc2)C2CCS(=O)(=O)C2)oc2ccccc12 (stereo not drawn) | -1.7% | -3.9 | -9.3% | -11.3% | -3.7% | -26.7%
Cc1ccn2c(Nc3ccc4c(c3)OCO4)c(-c3ccc(Cl)cc3)nc2c1 | · | · | -8.8% | -4.7% | · | -32.7%
